The subject of this assay is primary human hepatic stellate cells (donor 1). The assay is described as follows: scaled lipid accumulation score (0 = DMSO-like, 1 = nortriptyline-like); higher = stronger HSC inactivation (lipid re-accumulation), active = hit call of the paper. The note with it: 48 h.
[1] abbreviates: library stock concentration: 3.33 mM.
The mark [2] stands for this setting: library stock concentration: 10 mM.
Setting [3] is: library stock concentration: 1 mM.
Setting [4] is: library stock concentration: 2 mM.
[5] abbreviates: library stock concentration: 80 uM.
[6] abbreviates: library stock concentration: 400 uM.

Counter-ions that a name gives are not always drawn. Hit rate of the full screen: of about 5,800 compounds, about 620 (11%) showed activity. This excerpt belongs to a sample that is enriched for actives. Values without a mark were called inactive.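 How the source made its calls: active = score above a cut-off or among the top three wells of a plate; in these data no inactive exceeds 0.85.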

With `COc1ccc2cc3[n+](cc2c1OC)CCc1cc2c(cc1-3)OCO2` [Berberine HCl], the “scaled lipid accumulation score” value by setting is: under setting [1], at most 0; under setting [2], at most 0.

In the case of `C[n+]1cc2c3c(ccc2c2ccc4cc5c(cc4c21)OCO5)OCO3` [Sanguinarine sulfate], the “scaled lipid accumulation score” value by setting is: (library stock concentration: 4.7 mM) 0.693; under setting [2], 0.287. For the compound `C[n+]1cc2c3c(ccc2c2ccc4cc5c(cc4c21)OCO5)OCO3` [Sanguinarine], the “scaled lipid accumulation score” value is 0.869 (active). Regarding `COc1ccc2cc3[n+](cc2c1OC)CCc1cc2c(cc1-3)OCO2` [Berberine chloride], the “scaled lipid accumulation score” value is at most 0. Also, the “scaled lipid accumulation score” value under setting [2] was at most 0.

On to `C[n+]1cc2c3c(ccc2c2ccc4cc5c(cc4c21)OCO5)OCO3` [Sanguinarine chloride], for which, under setting [2], the “scaled lipid accumulation score” value is 0.196. Consider `CC#CCC(C)C(=O)/C=C/[C@@H]1[C@H]2C/C(=C/CCCC(=O)O)C[C@H]2C[C@H]1O` (stereo partly specified) [15-keto Iloprost], for which the “scaled lipid accumulation score” value under setting [3] was at most 0. For the compound `CC(C)OC(=O)CCC/C=C\C[C@@H]1[C@@H](/C=C/C(=O)COc2cccc(C(F)(F)F)c2)[C@H](O)C[C@@H]1O` [15-keto Fluprostenol isopropyl ester], the “scaled lipid accumulation score” value under setting [3] was at most 0. With `CC1CC2C3CCC4=CC(=O)C=CC4(C)C3(F)C(O)CC2(C)C1C(=O)CO` (stereo unspecified), under setting [2], the “scaled lipid accumulation score” value was at most 0.

Consider `COc1cc2ncnc(Nc3ccc(F)c(Cl)c3)c2cc1NC(=O)C=CCN1CCCCC1` [listing 1 of 2 here], for which the “scaled lipid accumulation score” value runs as follows: under setting [4], 0.903 (active); under setting [2], 1.47 (active). As to `CNC(=O)CN1CCC(Oc2cc3c(Nc4cccc(Cl)c4F)ncnc3cc2OC)CC1` [AZD8931 (Sapitinib)], the “scaled lipid accumulation score” value runs as follows: under setting [1], 0.28; under setting [2], 0.713. Turning to `COc1cc2ncnc(Nc3ccc(F)c(Cl)c3)c2cc1NC(=O)C=CCN1CCCCC1` [listing 2 of 2 here], under setting [1], the “scaled lipid accumulation score” value is 1.08 (active). As to `COc1cc2ncnc(Nc3ccc(F)c(Cl)c3)c2cc1NC(=O)/C=C/CN1CCCCC1`, the “scaled lipid accumulation score” value under setting [5] is at most -0.016, the “scaled lipid accumulation score” value under setting [6] was 0.274 and the “scaled lipid accumulation score” value under setting [2] is 0.219. With `O=C1/C(=C/c2cccs2)CCC/C1=C\c1cccs1`, under setting [2], the “scaled lipid accumulation score” value was at most 0. Regarding `CC(=O)N1CCN(c2ccc(OCC3COC(Cn4ccnc4)(c4ccc(Cl)cc4Cl)O3)cc2)CC1` (stereo unspecified), the “scaled lipid accumulation score” value under setting [2] is 0.048. For `CC(=O)N1CCN(c2ccc(OCC3COC(Cn4ccnc4)(c4ccc(Cl)cc4Cl)O3)cc2)CC1` (stereo unspecified) [Ketoconazole], the “scaled lipid accumulation score” value is 0.131. Also, the “scaled lipid accumulation score” value under setting [1] is 0.086. In the case of `CC(=O)Oc1c(C)c(C)c2c(c1C)CCC(C)(CCCC(C)CCCC(C)CCCC(C)C)O2` (stereo not drawn) [Alpha-tochopheryl acetate], under setting [2], the “scaled lipid accumulation score” value was 0.117. Consider `O=C1NC(=O)c2c1c1c3ccccc3[nH]c1n1cncc21` [Isogranulatimide], for which the “scaled lipid accumulation score” value under setting [1] is at most 0. In the case of `CCCCC[C@H](O)/C=C/[C@@H]1[C@@H](C/C=C\CCCC(=O)OC(C)C)[C@@H](O)C[C@H]1O` [Prostaglandin F2.alpha. isopropyl ester], the “scaled lipid accumulation score” value under setting [3] is at most 0. `O=C(O)CC/C=C\C[C@H]1CO[C@@H](c2ccccc2Cl)O[C@H]1c1ccccc1O`: the “scaled lipid accumulation score” value under setting [2] is at most 0. As to `C=C1/C(=C\C=C2/CCC[C@]3(C)[C@@H]([C@H](C)CCCC(C)(C)O)CC[C@@H]23)C[C@@H](O)C[C@@H]1O`, under setting [2], the “scaled lipid accumulation score” value was at most 0. Turning to `C=C1/C(=C\C=C2/CCC[C@]3(C)[C@@H]([C@H](C)CCCC(C)(C)O)CC[C@@H]23)C[C@@H](O)C[C@@H]1O` [1?,25-Dihydroxyvitamin D3], under setting [3], the “scaled lipid accumulation score” value is 0.004. Take `C=C1C(=CC=C2CCC[C@]3(C)[C@@H]([C@H](C)CCCC(C)C)CC[C@@H]23)C[C@@H](O)C[C@@H]1O` [Alfacalcidol]: the “scaled lipid accumulation score” value under setting [2] was 1.03 (active). For the compound `C=C1/C(=C\C=C2/CCC[C@]3(C)[C@@H]([C@H](C)CCCC(C)(C)O)CC[C@@H]23)C[C@@H](O)C[C@@H]1O` [Calcitriol], the “scaled lipid accumulation score” value under setting [1] was at most 0, the “scaled lipid accumulation score” value (library stock concentration: 4.8 mM) is 0.018 and the “scaled lipid accumulation score” value under setting [2] was at most 0. Take `C=C1/C(=C\C=C2/CCC[C@]3(C)[C@@H]([C@H](C)CCCC(C)C)CC[C@@H]23)C[C@@H](O)C[C@@H]1O` [Alfacalcidol]: the “scaled lipid accumulation score” value by setting is: under setting [1], at most 0; (library stock concentration: 5 mM) at most -0.006.

Take `O=C(c1cc2cc(O)ccc2[nH]1)c1cc2cc(O)ccc2[nH]1` [Flt-3 Inhibitor II]: under setting [1], the “scaled lipid accumulation score” value was at most 0. Consider `Nc1ccccc1NC(=O)c1ccc(CNc2nccc(-c3cccnc3)n2)cc1` [Mocetinostat] [listing 1 of 2 here], for which the “scaled lipid accumulation score” value is at most 0 under setting [5] and at most 0 under setting [6].

Regarding `Nc1ccccc1NC(=O)c1ccc(CNc2nccc(-c3cccnc3)n2)cc1` [Mocetinostat (MGCD0103)] [listing 1 of 2 here], under setting [2], the “scaled lipid accumulation score” value is 0.769. Consider `Nc1ccccc1NC(=O)c1ccc(CNc2nccc(-c3cccnc3)n2)cc1` [Mocetinostat (MGCD0103)] [listing 2 of 2 here], for which, under setting [1], the “scaled lipid accumulation score” value was 0.974 (active). In the case of `Nc1ccccc1NC(=O)c1ccc(CNC(=O)OCc2cccnc2)cc1` [Entinostat (MS-275)], the “scaled lipid accumulation score” value is 0.152 under setting [1] and 0.418 under setting [2]. For `O=C(Nc1ccc(Cl)cc1)c1ccccc1NCc1ccncc1` [VEGF Receptor Tyrosine Kinase Inhibitor II], the “scaled lipid accumulation score” value under setting [1] is at most 0. With `Nc1ccccc1NC(=O)c1ccc(CNc2nccc(-c3cccnc3)n2)cc1` [Mocetinostat] [listing 2 of 2 here], the “scaled lipid accumulation score” value by setting is: under setting [4], 0.728 (active); under setting [2], 0.648 (active). With `Nc1ccccc1NC(=O)c1ccc(CNC(=O)OCc2cccnc2)cc1`, the “scaled lipid accumulation score” value under setting [5] is at most 0; the “scaled lipid accumulation score” value under setting [6] was at most 0; the “scaled lipid accumulation score” value under setting [3] was 0.014; the “scaled lipid accumulation score” value under setting [4] is at most 0; the “scaled lipid accumulation score” value under setting [2] was 0.628.

As to `CC(=O)Nc1ccc(C(=O)Nc2ccccc2N)cc1` [CI994 (Tacedinaline)], the “scaled lipid accumulation score” value is at most 0 under setting [1] and 0.161 under setting [2].

For `COC(=O)C(N)Cc1ccc(Cl)cc1` (racemic) [DL-p-Chlorophenylalanine methyl ester hydrochloride], under setting [2], the “scaled lipid accumulation score” value was at most 0.

Consider `CCCCCCCC/C=C\CCCCCCCC(=O)OC[C@@H](O)COP(=O)(O)O` [1-Oleoyl Lysophosphatidic Acid (sodium salt)], for which, under setting [3], the “scaled lipid accumulation score” value is at most 0. Take `CCCCCCCC/C=C\CCCCCCCC(=O)OC[C@@H](O)COP(=O)(O)O` [1-Oleoyl Lysophosphatidic Acid]: under setting [3], the “scaled lipid accumulation score” value was at most 0. `CCCCCCCCCCOc1ccc(OCC(=O)Cn2cc(C(=O)OC)c3cc(C(=O)O)ccc32)cc1`: the “scaled lipid accumulation score” value under setting [3] was at most 0.

The values are drawn from the supplement of paper PMC9135407.
